Screens (PubChem BioAssay)
In the library only some 1% were active in any assay of this set; here they are far more common.
RXFP1 antagonist: qHTS Assay for Antagonists of the Relaxin Receptor RXFP1 | HEK293-RXFP1, relaxin-stimulated cAMP HTRF, 30 min; stronger effect = lower value | activity change, negative = inhibition, % at 57.5 µM | hit rate 0.59% among 350,000 | AID 1259400, 2018;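 active = activity change of -60% or lower, but not beyond a set lower limit; inconclusive = change between -60% and -40%, or beyond the set limit; inactive = change above -40%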; also: % is scaled to controls: 0 for no effect and ±100 for the full control effect
gsp antagonist: qHTS for Antagonists of gsp, the Etiologic Mutation Responsible for Fibrous Dysplasia/McCune-Albright Syndrome: qHTS; AID 624288, 2012; gsp-mutant cells, cAMP HTRF, 30 min; Potency, µM (top dose mostly 76.9 µM), inactives show top-dose activity change, negative = inhibition, usual class: inhibitors; hit rate 0.4% among 340,000; calls by dose curve; cell line not stated here;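 also: intracellular cAMP measured with PDE inhibitor Ro 20-1724 present during compound exposure; potency is read from the fitted curve at half-maximal effect; % is scaled to controls: 0 for no effect and ±100 for the full control effect; nearly all actives have a fitted effect of over 65% in size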
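HTRF cAMP read-out (cAMP-d2 plus anti-cAMP antibody-K in lysis buffer, 30 min RT). Before lysis, cells are exposed to compounds with […] for 30 min at 37C in DPBS containing Ca/Mg, BSA and Tween 20.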
RXFP1 agonist: qHTS Assay for Agonists of the Relaxin Receptor RXFP1 | Relaxin receptor 1 (Homo sapiens), Q9HBX9 | HEK293T-RXFP1 cAMP TR-FRET, 30 min; response scale: percent of porcine relaxin response, buffer zero | Potency, µM (series often up to 57.5 µM), for the others: at the top dose activation, most hits filed as activators | hit rate 0.3% among 370,000 | AID 2676, 2010; active = well fitted activation curve with a large enough effect; inconclusive = small, poorly fitted or top-dose-only effect; also: potency is read from the fitted curve at half-maximal effect; % is scaled to controls: 0 for no effect and ±100 for the full control effect; nearly all actives have a fitted effect of over 60% in size
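HEK293 cells stably expressing RXFP1, treated 30 min at 37C with compounds plus PDE4 inhibitor Ro 20174; cAMP measured by HTRF TR-FRET. Normalized to buffer and 29 nM porcine relaxin; EC50 by Hill fit.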
gsp agonist: qHTS for Agonist of gsp, the Etiologic Mutation Responsible for Fibrous Dysplasia/McCune-Albright Syndrome: qHTS; gsp mutant cells, cAMP HTRF, 30 min; Potency, µM (highest dose often 76.9 µM), inactives show at the top dose activation (cAMP increase), hits mostly activators; hit rate 0.13% among 340,000; active = well fitted activation curve with a large enough effect; inconclusive = small, poorly fitted or top-dose-only effect, or another doubt; inactive = no such curve, though single readings can be large or run the other way; cell line not stated here;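 also: phosphodiesterase inhibitor Ro 20-1724 added with compounds to block cAMP breakdown; potency is read from the fitted curve at half-maximal effect; nearly all actives have a fitted effect of over 60% in size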
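Cells stably selected in G418 were plated at 2000/well, grown 16-24 hr, then given compounds in DMSO with the PDE inhibitor […] (300 uM solution added) for 30 min at 37C; cAMP was read by HTRF.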
TSHR antag: Antagonists of the Thyroid Stimulating Hormone Receptor: HTS campaign. Thyrotropin receptor (Homo sapiens), P16473. TSHR-expressing cells, TSH-stimulated cAMP HTRF, 2 h; stronger effect = lower value. activity change, negative = inhibition, % at 11.5 µM. hit rate 0.2% among 330,000. AID 504810, 2011;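 active = activity change below a set negative limit, meaning inhibition stronger than a set level, cut at about -70% in these data; inconclusive = activity change between two set negative limits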; also: % is scaled to controls: 0 for no effect and ±100 for the full control effect
Target sequence (P16473 whole entry, looked up): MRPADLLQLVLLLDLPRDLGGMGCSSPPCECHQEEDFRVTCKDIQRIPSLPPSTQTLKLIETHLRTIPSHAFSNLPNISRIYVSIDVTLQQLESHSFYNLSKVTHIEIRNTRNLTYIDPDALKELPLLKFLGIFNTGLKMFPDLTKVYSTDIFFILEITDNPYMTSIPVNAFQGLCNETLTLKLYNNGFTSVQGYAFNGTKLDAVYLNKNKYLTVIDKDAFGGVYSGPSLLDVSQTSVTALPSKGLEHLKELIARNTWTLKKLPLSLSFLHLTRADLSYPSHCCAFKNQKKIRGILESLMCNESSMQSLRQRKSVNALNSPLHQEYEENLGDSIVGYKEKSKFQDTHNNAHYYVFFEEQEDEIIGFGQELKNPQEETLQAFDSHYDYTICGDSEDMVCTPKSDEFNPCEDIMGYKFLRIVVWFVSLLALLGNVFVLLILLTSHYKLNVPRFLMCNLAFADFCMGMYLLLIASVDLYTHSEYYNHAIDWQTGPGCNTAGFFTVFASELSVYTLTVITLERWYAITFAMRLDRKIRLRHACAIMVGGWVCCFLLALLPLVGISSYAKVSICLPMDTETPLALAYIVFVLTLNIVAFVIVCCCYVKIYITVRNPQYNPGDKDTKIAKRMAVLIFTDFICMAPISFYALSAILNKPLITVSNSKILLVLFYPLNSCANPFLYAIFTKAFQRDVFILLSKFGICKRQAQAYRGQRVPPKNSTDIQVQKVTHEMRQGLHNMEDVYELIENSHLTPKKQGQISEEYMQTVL
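Inhibition of cAMP made by TSHR-expressing cells under TSH stimulation (4nM final, EC80; 2 h, 37 deg C) is quantified with a one-step lysis HTRF kit, anti-cAMP cryptate versus cAMP-d2.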
Numbers without * were called inactive; ? = inconclusive; . = not tested or not shown; ! = a repeat was not active; [ ] = another dose, or the depositor's remark.

SMILES	RXFP1 antagonist	gsp antagonist	RXFP1 agonist	gsp agonist	TSHR antag
N#Cc1nc(COc2ccc(-c3ccccc3)cc2)oc1NCCCN1CCOCC1	-62*	2%	1%	0%	-9
Cc1ccc(-c2nn(-c3ccccc3)cc2/C=N/O)cc1	-64*	11%	6%	-4%	19
Cc1ccc(C(C2C(=O)CC(C)(C)CC2=O)C2C(=O)CC(C)(C)CC2=O)s1	-68*	-13%	-2%	-29%	-6
CCC1CCCCN1S(=O)(=O)c1ccc(NC(=O)c2nc(S(C)(=O)=O)ncc2Cl)cc1 (stereo not drawn)	?	?	3%	-5%[15.4 µM]	-84*
Cc1ccc(Cl)cc1N1CCN(C(=O)Cn2cnc3nc4c(cc3c2=O)CCCC4)CC1	-68*	.	3%	.	.
COc1ccc(OC)c(C2C(C(=O)c3ccc(C)o3)=C(O)C(=O)N2c2cc(C)on2)c1 (stereo not drawn)	-12	-34%	?	?	-7
CCOC(=O)c1c(C)n(-c2ccccc2)c2ccc(OC(=O)c3ccccc3NC(=O)C(C)(C)C)cc12	-64*	.	0%	.	.
Cc1ccccc1N1CC(C(=O)Nc2nnc(SCCN3CCOCC3)s2)CC1=O (stereo not drawn)	4	32µM*	0%	?	8
O=C1C(SCCO)=C(SCCO)C(=O)c2ccccc21	.	35µM*	-3%	.	-86*!
Cc1cc(Nc2cccc(C(F)(F)F)c2)n2nc(C)nc2n1	-3	6%	1%	2%	-6
Cc1cccc(CNC(=O)c2oc3c(c2C)-c2nn(Cc4cccc(Cl)c4)cc2CC3)c1	?	.	13%	.	.
O=C(CP(=O)(c1ccccc1)c1ccccc1)N/N=C/c1cc(Br)cc(Br)c1O	-71*	-27%	3%	2%[15.4 µM]	15
CCS(=O)(=O)c1ncc(Cl)c(C(=O)NCc2ccccc2)n1	?	.	1%	.	.
CCN(CC)CCCNC(=O)c1ccc2c(c1)NC(=O)C(CS(=O)(=O)Cc1cccc(Br)c1)N2 (stereo not drawn)	-16	.	0%	.	.
Clc1cccc(Cl)c1/C=C/c1nc2ccccc2[nH]1	6	28µM*	5%	-1%	19
CCN1CCc2c(sc(NC(=S)NC(=O)c3ccc(Cl)cc3)c2C(N)=O)C1	-110*	-18%	-6%	11%[15.4 µM]	-4
Cc1ccc(-c2cn(-c3cccc(Cl)c3)c(S(=O)(=O)CC(=O)Nc3ccccc3F)n2)cc1	-64*	.	4%	.	.
Cc1cccc(-n2cc(-c3ccccc3)nc2SCC(=O)Nc2ccccc2Cl)c1	-2	.	-3%	.	.
Cc1cc(=S)c2ccccc2[nH]1	15	9%	?	?	-7
CC(Sc1ncnc2c1cnn2-c1ccccc1)C(=O)NCC1CCCO1 (stereo not drawn)	5	-9%	2%	30%	2
CCN(CCCNC(=O)CN1N=C(c2ccccc2)CCC1=O)c1ccccc1	-1	.	0%	.	.
O=C(Nc1ccc(OC(F)F)c(Cl)c1)c1cccc(OC(F)F)c1	-21	40µM*	0%	12%	-24
CCc1ccccc1-n1c(SCC(=O)Nc2ccc(C)cc2)nc2n[nH]c(C)c2c1=N	-87*	.	7%	.	.
Cc1sc2ncnc(N3CCC(C(=O)N(C)CC(=O)Nc4ccccc4Br)CC3)c2c1C	-37	35µM*	6%	-107%	-11
CCC(=O)N1CCc2cc(CNS(=O)(=O)c3ccc(NC(=O)CC(C)C)cc3)ccc21	6	.	3%	.	.
CCOC(=O)c1nnn2c1nc(SCC(C)=O)c1ccccc12	22	18%	16µM*	26%[15.4 µM]	6
N#Cc1c2n(c3c(=O)n(Cc4ccc(Cl)cc4)cnc13)CCCC2	-18	15%	4%	?	-9
CCC1=Nc2cc(C(=O)N3CCC(C)CC3)ccc2Sc2ccc(C)cc21	?	.	1%	.	.
O=C(NN1CCCC1)NS(=O)(=O)c1ccc(Cl)cc1	10	.	.	.	.
Cc1ccc(/C=C/c2onc(C)c2S(=O)(=O)N2CCC(C(=O)N3CCC(N(C)C(C)C)CC3)CC2)cc1	-4	.	-2%	.	.
